Most compounds without a hit are left out; they make up all but 19% or so of the library.
SARS PLpro yeast: inhibitors of SARS-CoV papain-like protease in yeast; S. cerevisiae expressing SARS-CoV PLpro, growth rescue; Potency, µM (top dose mostly 32.9 µM), for the others: top-dose activity, positive = growth rescue, usual class: activators; actives 0.19% (n = 330,000); calls by dose curve; further: potency means the concentration at half of the fitted maximal effect; 0% is about no effect; nearly all actives have a fitted effect of over 55% in size
Pf growth 48h: P. falciparum growth inhibition at 48 hours (one generation). P. falciparum luciferase growth in erythrocytes, 48 h. Potency, µM (series often up to 28.7 µM), without a hit: at the highest dose activity change, negative = inhibition, actives largely listed as inhibitors. actives 5.9% (n = 310,000). AID 504832; further: potency means the concentration at half of the fitted maximal effect; on the % scale 0 is the no-effect control and ±100 the full control effect
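A one-generation exposure of luciferase-tagged malaria parasites in RPMI 1640/Albumax erythrocyte culture, 37 C and 5% CO2. Inhibition is inferred from decreased luminescence after adding detection reagent.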
AMA1-RON2 inh: AMA1-RON2 (P. falciparum) interaction inhibition; Potency, µM (doses to about 58.2 µM), for the others: at the highest dose activity change, negative = inhibition, actives largely listed as inhibitors; actives 0.2% (n = 360,000); AlphaScreen AMA1-biotinylated RON2 peptide binding; AID 720542;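 further: potency means the concentration at half of the fitted maximal effect; 0% = vehicle wells and -100% = peptide control; nearly all actives have a fitted effect of over 45% in size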
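AMA1 (3D7) with his tag at 25 nM final met compounds first, then biotinylated RON2 peptide at 25 nM; detection used donor plus acceptor beads, 10 µg/mL apiece, read by AlphaScreen after 30 min at room temperature.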
CHX counter: affects cycloheximide protein synthesis inhibition readout, counter-screen; cell reporter, cycloheximide protein synthesis inhibition counterscreen; actives 12% (n = 300,000); max response, %; AID 2314; in the data active means max response mostly above about 13%, no sharp cut-off; inactive means mostly below about 14%; further: read at 38.3 µM for the half of the compounds with a filed dose; 0% is about no effect
Shiga inhibitor: Shiga toxin inhibition; Vero cells, Shiga toxin protein synthesis inhibition reporter; inhibition, % at 38.7 µM; actives 9.2% (n = 290,000); in the data active means inhibition mostly above about 28%, no sharp cut-off; inactive means mostly below about 43%; further: 0% is about no effect
Pf growth 96h: inhibits malaria parasite growth, 96 h; P. falciparum luciferase reporter growth, 96 h; Potency, µM (highest dose often 28.7 µM), for the others: at the highest dose activity change, negative = inhibition, most hits filed as inhibitors; actives 6.9% (n = 320,000); further: potency means the concentration at half of the fitted maximal effect; on the % scale 0 is the no-effect control and ±100 the full control effect
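Two-generation exposure (96 h) targets delayed-death phenotype. Reporter parasites carrying integrated firefly luciferase, in red cells at 2% hematocrit and 0.05% parasitemia final, kept at 37 C, 5% CO2; luminescence loss indicates inhibition.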
* marks the source's active call; other numbers are inactive results; i = inactive; ? = inconclusive; · = no result shown; [ ] = remark or other dose. Unless noted, the call rests on the fitted dose curve; in most records, active means well fitted curve in the direction sought with a large enough effect; inconclusive means small, poorly fitted or top-dose-only effect, or another doubt; inactive means no such curve, though single readings can be large; an effect the other way counts as inactive or inconclusive.

SMILES	SARS PLpro yeast	Pf growth 48h	AMA1-RON2 inh	CHX counter	Shiga inhibitor	Pf growth 96h
O=C(N[C@@H](c1ccccc1)[C@@H]1C[C@H]1C(=O)O)OCc1ccccc1	22%	13%	-3%	-2	20	13%
CCCC[C@@H]1C[C@H]1[C@@H](NC(=O)c1ccco1)c1ccc(C(=O)OC)cc1	·	·	2%	·	·	·
Cc1ccc(Nc2nc(N)c([N+](=O)[O-])c(NCCO)n2)cc1C	-2%	10%	-18%	27*	62	-23%
C=CCn1c(C)c(C(C)=O)c(N2CCN(C(c3ccccc3)c3ccccc3)CC2)nc1=S	5%	?	-12%	1	10	?
C#CCOCCOCCOCCNc1nc(N2CCN(C(=O)[C@H](Cc3cc4ccccc4[nH]3)n3cc([C@@H](N)Cc4ccc(O)cc4)nn3)CC2)nc(N2CCN(C(=O)[C@H](Cc3cc4ccccc4[nH]3)n3cc([C@@H](N)CC(C)C)nn3)CC2)n1	-3%	13µM*	?	-2	-1	10µM*
O=C(c1cc(C2CC2)nn1-c1ccccc1)N1CCN(c2ccc(O)cc2)CC1	0%	10µM*	?	·	·	?
COc1cccc(NC(=O)Nc2nc(SC)ns2)c1	-9%	78%	0%	54*	100*	91%
Cc1nc2cc(C(=O)N3c4ccccc4CC3C)ccc2s1 (stereo not drawn)	-1%	?	-3%	10	25	?
COc1ccc(N2C(=O)C3C(c4ccc(C(=O)O)cc4)NC(Cc4ccccc4)(C(=O)O)C3C2=O)c([N+](=O)[O-])c1 (stereo not drawn)	2%	12%	8%	6	-16	2.9µM*
COc1cccc(/C=N/NC(=O)c2cnccn2)c1O	2%	?	57%	37*	89*	-15%
Cc1cccc(N=C2NC(=O)/C(=C/c3cccn3C)S2)c1C	-2%	-29%	-5%	3	14	-29%
CC(C)(C)n1ncc2c(=O)n(CC(=O)NC3CCCCC3)cnc21	-9%	94%	2%	35*	85*	·
C/C(=N/NC(=O)Cc1cccc2ccccc12)c1cccs1	-6%	-26%	31%	2	-13	-16%
CCN(CC)S(=O)(=O)c1ccc(N2CCCCC2)c(NC(=O)C2CCN(C(=O)c3ccc(F)cc3)CC2)c1	-3%	12µM*	1%	·	·	9.3µM*
O=C(N/N=C/c1ccc(N2CCOCC2)cc1)c1cccs1	-1%	143%	-8%	39*	79*	72%
COc1ccc2c(c1)OC(=O)CC2c1ccccc1C (stereo not drawn)	·	·	·	1	i	·
Cn1c(=O)c2c(nc(CN3CCC(C(N)=O)CC3)n2Cc2c(F)cccc2Cl)n(C)c1=O	-6%	?	-17%	-3	-5	10µM*
C/C(=N\Nc1ccc(C(=O)O)cc1)c1ccc(Br)cc1	-3%	352%	-9%	21*	42*	158%
Cc1cc(C)nc(SC2=CS(=O)(=O)c3ccccc32)n1	7%	?	8%	8	14	-25%
NS(=O)(=O)c1cc([C@@]2(O)NC(=O)c3ccccc32)ccc1Cl	·	-11%[12.8 µM]	·	·	·	-9%[12.8 µM]
Nc1nc(-c2ccc(Cl)cc2)c(S(=O)(=O)c2ccccc2)s1	-3%	32%	5%	-1	38	7%
O=C(CCN1CCN(c2ccccc2)CC1)N/N=C/c1ccc([N+](=O)[O-])o1	1%	?	0%	2	-2	10µM*
CCO[C@H]1OC(C(=O)N2CCCCCCC2)=C[C@@H](C2CCCCC2)[C@@H]1CCCO	1%	?	-1%	0	-11	9.3µM*
COCCNC(=O)c1ccc(CN2CCC(Cc3ccccc3)CC2)cc1	1%	-12%	0%	-3	-11	?
COc1ccc(NC(=O)c2ccc(NC(=O)CCS(=O)(=O)c3cccs3)cc2)cc1	-13%	-24%	10%	0	15	?
SMILES	SARS PLpro yeast	Pf growth 48h	AMA1-RON2 inh	CHX counter	Shiga inhibitor	Pf growth 96h
CCOC(=O)c1cc(OCC)c2c(ccc3cc(OC)ccc32)n1	·	·	-6%	·	·	·
COCCNc1nc(NCc2ccc(NC(C)=O)cc2)c2sc(-c3ccccc3)cc2n1	·	·	-21%	·	·	·
O=C(Cn1cc(SCc2cccc(Cl)c2)c2ccccc21)N1CCOCC1	-4%	60%	-9%	48*	27	42%
O=C(N/N=C/c1ccc(F)cc1)c1cc[n+]([O-])cc1	-5%	14%	6%	18*	61*	0%
O=C(Nc1ccc2c(c1)OCCO2)c1ccc(Br)s1	-25%	226%	4%	55*	40*	10%
COc1ccc(OC)c(C(O)c2coc3ccc(O)c(CN4CCOCC4)c23)c1 (stereo not drawn)	12%	7.4µM*	-4%	-2	22	17%
COc1cc(C(=O)Nc2ccc3oc(-c4cccnc4)nc3c2)cc(OC)c1OC	4%	-16%	-2%	7	12	?
Cc1cccc(NC(=O)CCNS(=O)(=O)c2cccc3nsnc23)c1	5%	7%	-7%	1	-12	?
CCN1C(=O)/C(=C2\Sc3ccccc3N2CC)OC1=S	25%	7%	-3%	1	11	-13%
CN(CC(=O)Nc1ccc(Cl)cc1)C(=O)c1cccc(S(=O)(=O)NCc2ccccc2)c1	1%	2%	-14%	-3	-22	2%
COc1ccc(N(CC(=O)N2CCN(Cc3ccccc3)CC2)S(=O)(=O)c2ccccc2)cc1	1%	?	-5%	-3	-2	5.9µM*
Cc1ccc(-n2ncc3c(NNC(=O)c4ccco4)ncnc32)cc1Cl	-2%	25%	140%	57*	84	?
Cc1cc(NC(=O)CSc2nc3c(c(=O)n2-c2ccccc2)SC(C)C3)no1 (stereo not drawn)	4%	?	5%	-3	-7	4.1µM*
Cc1ccccc1C(=O)Oc1ccc2ccc(O)cc2c1	-9%	217%	-5%	59*	·	123%
Cc1ccc(N(C(=O)c2cc3ccccc3oc2=O)C2C=CS(=O)(=O)C2)cc1 (stereo not drawn)	1%	3%	-12%	11	2	?
O=C(NC(=S)Nc1nc2ccc(F)cc2s1)c1ccco1	3%	118%	52%	32*	90*	?
CCN1CCn2c3c(c4cc(C)ccc42)CCCC31 (stereo not drawn)	-2%	8.3µM*	-5%	25*	40	55%
O=[N+]([O-])c1ccc(-c2cnc(NO)nc2)cc1	-20%	12µM*	48%[11.6 µM]	-2	4	?
CC1CCC(=O)N(CCSc2ccccc2)CC1 (stereo not drawn)	11%	140%	14%	25*	37*	325%
COC(=O)[C@]1(Cc2ccccc2)N[C@H](CN(C)C(=O)c2ccc(F)cc2)[C@@H]2C(=O)N(C)C(=O)[C@@H]21	0%	·	0%	·	·	·
Cc1ccc(CSCC(=O)N(C)CC(=O)Nc2c(Cl)cccc2Cl)cc1	-3%	10µM*	-18%	·	·	?
COc1ccccc1-c1nc(SCC(=O)Nc2cc(C)on2)c2c(=O)n(C)c(=O)n(C)c2n1	2%	7%	23%	-2	20	?
Cc1ccccc1N(CC(=O)NCc1ccccc1)C(=O)CCC(=O)Nc1nccs1	-2%	-20%	7%	-4	-3	-6%

Screens (PubChem)
